High-throughput results as filed in PubChem.
KDM5B inh = KDM5B demethylase inhibition | Potency, µM (titrated, usually from 57.7 µM), hits mostly inhibitors | KDM5B demethylase, FDH-coupled NADH fluorescence (FDH is formaldehyde dehydrogenase) | Q9UGL1 | hit rate 2.6% among 220,000; active means well fitted inhibition curve with a large enough effect; further: 0% is about no effect; nearly all actives have a fitted effect of over 70% in size
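Here, H3K4me3 peptide (12.5 µM in substrate mix) is demethylated by KDM5BΔAP, 200 nM final, after 10 min compound exposure. Formaldehyde product is coupled through FDH (0.25 U/mL in mix) to NADH fluorescence; 30-min ΔRFU feeds dose-response curves.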
An asterisk follows results filed as active; i = inactive. Many of the other results were omitted from the sample, so hits are more common in it than they were. Potency means the concentration at half of the fitted maximal effect.

SMILES	KDM5B inh
O=c1cc(-c2cccnc2)oc2c(NCc3ccc(F)cc3)nccc12	i
CC(O)CN1CC2(CCC1=O)CCN(C(=O)c1ccnn1C)CC2 (centres undefined)	i
CCC(C)NC(=O)N1CC(c2nc(CCOCC3CCOCC3)no2)C1 (centres undefined)	i
COc1ccc(-c2nnc(C[C@@H]3C[C@@H](C(C)C)[C@H](CN4CCN(CCO)CC4)C=C3C)o2)cc1	i
CSc1ccc(C2=NN(C(=O)CCC(=O)O)C(c3ccc4nccnc4c3)C2)cc1 (centres undefined)	i
CN(C)C[C@@H]1CN(c2ccncn2)C[C@H]1NC(=O)c1ccco1	i
Cc1ccc(-c2n[nH]c(=O)c3ccccc23)cc1S(=O)(=O)N(C)C1CCCCC1	i
O=C(Nc1ccccc1)c1cn(-c2ccc3c(c2)OCCO3)nn1	i
CCc1noc(-c2ccn3c(CNC(=O)Cc4cccc(F)c4)nnc3c2)n1	i
COc1ccccc1Oc1ccc(N/C=C/C(=O)c2ccc(Cl)cc2)cc1	i
O=C1N(Cc2cccnc2)C(=O)C2(CCN(Cc3cc(F)ccc3F)CC2)N1CCc1ccccc1	i
C[S+](=O)([O-])N1CCC(Cn2ccc3c(N4CCOCC4)nc(-c4cccc(C(N)=O)c4)cc32)CC1	i
COc1cccc(-c2ccnc3nc(CCc4ccccc4)nn23)c1	20µM*
Fc1ccc(/C=C2\CCCC3=C2N=C2SC=C(c4ccccc4)N2C3c2ccc(F)cc2)cc1 (centres undefined)	i
Cc1ccc(S(=O)Cc2nc(-c3ccc(C(=O)NCc4cccc(C)c4)cc3)oc2C)cc1 (centres undefined)	i
COC(=O)CCSc1nnc(-c2nn(Cc3ccccc3)c(=O)c3ccccc23)o1	i
O=C(NC1C[C@H]2CC[C@@H](C1)N2C(=O)CCCc1ccccc1)c1ccc(F)cc1 (some centres undefined)	i
Cc1cc(=O)n(CC(=O)Nc2ccc(C)c(F)c2)c(N(C)Cc2ccccc2)n1	i
O=C(CSc1nc2ncccc2c(=O)n1-c1ccccc1)NC1CCCCCC1	i
CCOc1ccccc1C(=O)N[C@H](C(=O)O)C(C)C	i
CC1(CCCCN2CCOCC2)COc2ccc(C(=O)NCc3ccc(F)cc3)cc2N1 (centres undefined)	28µM*
CC1(C(=O)Nc2nc(-c3c[nH]c4ccccc34)cs2)CC1(Cl)Cl (centres undefined)	i
Cc1ccc(NC(=O)Cn2c(C)cc(C)c(C#N)c2=O)cc1F	i
O=C1CC(c2ccccc2O)Cc2nc(N3CCN(c4ccccc4)CC3)ncc21 (centres undefined)	i
CCOc1ccccc1Nc1nc2c(S(=O)(=O)c3ccc(C)cc3)nnn2c2ccsc12	i
SMILES	KDM5B inh
N#Cc1cccc(NC(=O)N[C@H]2CO[C@H]3[C@@H]2OC[C@@H]3n2nnnc2Oc2ccc(-n3cncn3)cc2)c1	i
COc1ccc(-c2ccnc3nc(C(C)C)nn23)cc1	25µM*
CC(Oc1cccc(Cl)c1)C(=O)NC(C)c1ccccc1 (centres undefined)	i
Cc1ccc(C(=O)NCC(F)(F)F)o1	i
Cc1c(-c2ccc(Cl)cc2)c(=O)oc2cc(OC(=O)N3CCOCC3)ccc12	i
O=C1NC2(CCN(Cc3ccc(OC(F)(F)F)cc3)C2)COc2ccccc21 (centres undefined)	22µM*
O=C(NCC1CN(Cc2cccc(O)c2)CC12CN(c1ccccc1)C2)c1ccccc1 (centres undefined)	i
CCCn1nc(C(=O)OCC(=O)NCc2ccc(F)cc2)c2ccccc2c1=O	i
CC(C)c1noc(-c2cn(C3CCCN(C(=O)c4cccc(F)c4)C3)nn2)n1 (centres undefined)	i
Cc1ccc(-c2nn(CCC(=O)NCc3ccccc3)c(=O)c3ccccc23)cc1	i
O=[S+]1([O-])NCC2(CCCN(Cc3ccc(Cl)cc3)C2)Oc2ncccc21 (centres undefined)	79µM*
CCn1cnnc1-c1nn(C)c2c1CN(C(=O)Cc1cccc(F)c1)CC2	i
Cc1nc(N2CCCC2)c2c(C(=O)N3CCN(c4cccc(Cl)c4)CC3)c(C)oc2n1	i
COc1ccccc1OCCNC(=O)COc1cc2oc(=O)cc(C)c2cc1Cl	i
CN(C)c1ccc(CN2CCCC3(CC(Cc4ccccc4)=NO3)C2)cc1 (centres undefined)	i
COc1cccc(CC(=O)NC(c2cccs2)C2CCCC2)c1 (centres undefined)	i
COc1ccc(-c2noc(-c3nc(Cc4ccccc4)no3)n2)cc1OC	28µM*
CC(C)C(=O)Nc1ccc2c(C(C(=O)O)N3CCN(C=O)CC3)c[nH]c2c1 (centres undefined)	i
CN1C(=O)C(c2ccccc2)CC12CCN(C(=O)c1ccc(C#N)cc1)CC2 (centres undefined)	i
CCOC(=O)C(N)CO (centres undefined)	i
c1cncc(-c2nc3ncccc3[nH]2)c1	35µM*
Cn1nc(C(=O)OCC(=O)c2ccc(OC(F)F)cc2)c2ccccc2c1=O	i
Clc1cc(NCC2CC2)n2nccc2n1	i
CN(Cc1ccc(F)cc1)C(=O)CCc1ncc(-c2ccccc2)o1	i
COc1ccccc1C(=O)NCCC(=O)N1CCCCC1	i
CN(C)C(=O)c1ccc2c(c1)n(Cc1cccc(F)c1)c(=O)c1ccnn12	32µM*
